Test results published in PubChem BioAssay AID624297 (National Center for Advancing Translational Sciences (NCATS), 2012).
Several values for one entry are separate records, joined by “and”; a condition that tells them apart may be missing. Equal entries are not always repeated. About 6,200 (1.8%) of roughly 340,000 compounds were called active. Where a call stands in place of a potency, no number is given. Another 10% or so got no clear call; they are omitted. Only a selection was taken, and actives are over-represented in it overall. Values without a mark were called inactive. The call rests on the fitted dose curve; in most records, active means well fitted activation curve with a large enough effect; inconclusive means small, poorly fitted or top-dose-only effect; inactive means no such curve, though single readings can be large or run the other way.
Potency means the concentration at half of the fitted maximal effect.

Assay: A quantitative high throughput screen for small molecules that induce DNA re-replication in SW480 colon adenocarcinoma cells. Further: nearly all actives have a fitted effect of over 55% in size.
Conditions: Hoechst DNA content imaging, 48 h; series mostly up to 46.1 µM
Outline: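 Treated cells incubate 48 hr (37 C, 5% CO2), are stained 40 min with Hoechst, and nuclear fluorescence is enumerated; a rise in nuclei with high DNA signal marks re-replication.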
With `COc1ccc(/C=C2\SC(=S)N(CCC(=O)Nc3ccccn3)C2=O)cc1OC` the Potency was “inactive”. With `Cc1cn(C2CC(O)C(CO)O2)c(=O)n(CCCc2ccccc2)c1=O` (stereo unspecified) the Potency was “inactive”. In the case of `O=C(O)C1C2C=CC(O2)C1C(=O)Nc1ccccn1` (stereo unspecified), the Potency is reported as “inactive”. For `CCOc1ccccc1CNS(=O)(=O)c1cc(-c2cc(C)no2)ccc1C`, the Potency was “inactive”. `CC[C@]12c3[nH]c4cc(CCC(=O)N(C)C)ccc4c3CCN1C(=O)[C@@H](CC(=O)NCC13CC4CC(CC(C4)C1)C3)C[C@@H]2C(=O)N1CCN(C(=O)C2CC2)CC1` gave a re-replication activation of -2.17% [at 9.22 µM]. In the case of `CC[C@]1(c2ccccc2OC)C(=O)N(C(=O)OC)N1C(=O)OC`, the Potency is reported as 23.1 µM (active). In the case of `COc1cc(C#Cc2ccc3cc(CCCO)oc(=O)c3c2)cc(OC)c1`, the Potency is reported as 3.26 µM (active). For `Cc1ccc(/C=N/NC(=O)c2sccc2OCc2ccc(F)cc2)cc1`, the Potency was 16.4 µM (active). In the case of `CSc1ncnc2c1ncn2CC(=O)C1CCC2C3CCC4=CC(=O)CCC4(C)C3CCC12C` (stereo unspecified), the Potency is reported as “inactive”. With `NS(=O)(=O)c1ccc(NC(=O)COC(=O)c2c3c(nc4ccccc24)/C(=C\c2ccc4c(c2)OCO4)CCC3)cc1` the Potency was 7.31 µM (active) and 11.6 µM (active). With `C(=N/Nc1cc(N2CCOCC2)nc(N2CCOCC2)n1)/c1ccccc1` the Potency was 5.8 µM (active). With `C[n+]1cccc(C(=O)O)c1` the Potency was “inactive”. For `NC(=S)NN=C1CCCC(C(F)(F)F)C1` (stereo unspecified), the Potency was “inactive”. In the case of `COc1ccc(/C=C2/CCCc3ccccc3C2=O)cc1`, the Potency is reported as 9.2 µM (active). With `O=C(c1cccnc1)N(Cc1ccccc1)C(=O)c1cccnc1` the Potency was “inactive”. For `CC1(C)CC(=O)C(CC(=O)N2CCC(Cc3ccccc3)CC2)C(=O)C1`, the Potency was “inactive”. In the case of `CC1CCCCC1NC(=O)COc1ccc(C#N)cc1` (stereo unspecified), the Potency is reported as “inactive”. For `COc1ccc(-c2ccc(Nc3ccc(S(=O)(=O)N4CCCC4)cc3)nn2)cc1OC`, the Potency was “inactive”. In the case of `O=C(CCc1nc2ccccc2c(=O)[nH]1)OCC(=O)c1cccc(Cl)c1`, the Potency is reported as “inactive”. With `CCCCN(C(=O)c1cccc(N2C(=O)c3ccccc3C2=O)c1)c1c(N)n(CCCC)c(=O)[nH]c1=O` the Potency was “inactive”. With `Cc1nnc(OCC(=O)NCCC2=CCCCC2)c2ccccc12` the Potency was 16.4 µM (active). In the case of `COc1ccccc1C(=O)OCC(=O)Nc1cccc(S(=O)(=O)NC2=NCCCCC2)c1`, the Potency is reported as “inactive”. With `COc1ccc(CNC2CCCCC2)cc1` the Potency was “inactive”. In the case of `Cc1cccc(Nc2nc3c(S(=O)(=O)c4ccccc4)nnn3c3ccccc23)c1C`, the Potency is reported as “inactive”. For `O=C1NCC(c2ccccc2)(c2ccccc2)C(=O)N1`, the Potency was “inactive”. In the case of `Cc1ccc(S(=O)(=O)/N=C(/Nc2ccc3[nH]c(=O)[nH]c3c2)c2ccccc2)cc1`, the Potency is reported as “inactive”. For `CCOc1cccc(/C=N/NC(=S)NCCN2CCOCC2)c1O`, the Potency was 1.46 µM (active). With `CC(=O)c1cc(CN2CCC(C(=O)Nc3cccc(-c4cscn4)c3)CC2)cs1` the Potency was “inactive”. In the case of `COc1ccccc1N(CC(=O)Nc1c(C)n(C)n(-c2ccccc2)c1=O)S(=O)(=O)c1ccccc1`, the Potency is reported as “inactive”. For `CCOc1ccc(CCNC(=O)COC(=O)C2CCN(S(=O)(=O)c3ccccc3)CC2)cc1OCC`, the Potency was “inactive”. With `NC(=O)c1ncn([C@@H]2O[C@H](CN=C3NS(=O)(=O)c4ccccc43)[C@@H](O)[C@H]2O)n1` the Potency was “inactive”. With `CC12CCCCC1=CC(=O)CC2` (stereo unspecified) the Potency was “inactive”. With `CCN(CC)C(=O)[C@H]1CC(CC(=O)NCc2ccco2)C(=O)N2CCc3c([nH]c4ccccc34)[C@]12C` (stereo partly specified) the Potency was “inactive”. With `Cc1nc2ccc(NC(=O)c3cccc(S(=O)(=O)N4CCOCC4)c3)cc2s1` the Potency was “inactive”. With `CC1(C)C[C@H]2C3=CCC4[C@@]5(C)CC[C@H](O)[C@](C)(CO)C5CC[C@@]4(C)[C@]3(C)C[C@@H](O)[C@@]2(CO)[C@@H](O)[C@@H]1O` (stereo partly specified) the Potency was “inactive”. In the case of `CCN(CC)c1ccc(/C=N/Nc2nc(C)cc(C)n2)c(O)c1`, the Potency is reported as 8.2 µM (active). In the case of `O=C(NCCC1CCCCN1S(=O)(=O)c1cccs1)C(=O)Nc1ccc(F)cc1F` (stereo unspecified), the Potency is reported as 11.2 µM (active). With `CC1CCCCC1NC(=O)Cn1cnc2c1c(=O)n(C)c(=O)n2C` (stereo unspecified) the Potency was “inactive”. In the case of `O=C(Nc1ccc(Sc2ccc(Br)cc2)cc1)c1ccco1`, the Potency is reported as “inactive”. For `COc1ccc(NC(=O)Nc2ccc3c(c2)C(=O)N([C@H](C)CO)C[C@H](C)[C@@H](CN(C)C(=O)Nc2ccc4c(c2)OCO4)O3)cc1`, the Potency was “inactive”. For `O=C1NCC(=O)N(Cc2ccccc2)/C1=C/c1ccccc1`, the Potency was “inactive”. With `Cc1cc(N2CCCC2)ccc1NC(=O)COc1ccc(Cl)cc1` the Potency was “inactive”. For `CCOc1ccc(NC(=O)CN(C)C(=O)c2cccc(S(=O)(=O)N3CCCC3)c2)cc1OCC`, the Potency was 6.51 µM (active). With `CC(C)(O)c1ccccc1CC[C@H](SCC1(CC(=O)O)CC1)c1cccc(/C=C/c2ccc3ccc(Cl)cc3n2)c1` the Potency was “inactive”. For `CCCOc1ccc(Cn2ccnc2)cc1[N+](=O)[O-]`, the Potency was “inactive”. For `Cc1cc(C(=O)Nc2nnc(C3CC3)s2)c(C)s1`, the Potency was “inactive”. For `CC(=O)OCC(=O)C1(O)CCC2C3CC(C)C4=CC(=O)CCC4(C)C3C(O)CC21C` (stereo unspecified), the Potency was “inactive”. With `CCOc1ccc(-n2c(SCC(=O)Nc3cc(C(=O)O)ccc3Cl)nc3ccccc3c2=O)cc1` the Potency was “inactive”. For `CNc1nc(=O)n(C2CCCO2)cc1C` (stereo unspecified), the Potency was “inactive”. In the case of `CCOC(=O)c1ccc(NC(=O)c2cccnc2)cc1`, the Potency is reported as “inactive”. With `COc1ccc(OC)c2c(N)c(C#N)c(C(F)(F)C(F)(F)F)nc12` the Potency was “inactive”. For `CCc1ccc(C(CNc2nc(C(F)(F)F)nc3ccccc23)N(C)C)cc1` (stereo unspecified), the Potency was 20.6 µM (active). For `CCN(c1ccccc1)S(=O)(=O)c1ccc(C(=O)Nc2nccs2)cc1`, the Potency was “inactive”. With `COc1ccc(C(=O)Nc2ncc3c(n2)-c2ccccc2CC3)cc1` the Potency was “inactive”. With `Nc1c(C(=O)NCc2ccccc2)sc2nc3c(cc12)C(=O)CCC3` the Potency was “inactive”. With `CC(NC(=O)c1ccccc1)C(=O)Nc1ccccc1` (stereo unspecified) the Potency was “inactive”. For `O=C(CN1CCN(S(=O)(=O)/C=C/c2ccccc2)CC1)NC(=O)NCc1ccco1`, the Potency was “inactive”. In the case of `CN(C)c1ccc(CSc2ccccc2)cc1`, the Potency is reported as “inactive”. With `Cc1ccsc1C(=O)N/N=C/c1ccc([N+](=O)[O-])cc1` the Potency was “inactive”. In the case of `Cc1ccccc1-c1nc(C#N)c(NCc2ccco2)o1`, the Potency is reported as “inactive”. For `O=[N+]([O-])c1ccccc1/C=C/CN1CCCC(CO)C1` (stereo unspecified), the Potency was “inactive”. With `C/C(=N\NC(=O)c1ccoc1C)c1ccccc1O` the Potency was 2.31 µM (active). In the case of `Cc1nnc(N/N=C/c2ccccn2)[nH]c1=O`, the Potency is reported as 1.3 µM (active). In the case of `Cc1ccc(-c2nn(-c3ccc(F)cc3)cc2C(=O)NCC(c2cccs2)N2CCOCC2)cc1` (stereo unspecified), the Potency is reported as 23.1 µM (active). With `CCOc1ccc2nc(NCCNS(=O)(=O)c3ccccc3)c(C#N)cc2c1` the Potency was 18.4 µM (active). For `Cc1cc(Cl)ccc1OCCCC(=O)NCc1ccncc1`, the Potency was “inactive”. With `Oc1ccc(Br)cc1/C=N/Nc1ccccn1` the Potency was 9.2 µM (active). With `OCC1(CO)CC2(C1)CC(CO)(CO)C2` the Potency was “inactive”. For `OCC1(CCOc2ccccc2)CCN(Cc2cn[nH]c2-c2ccccc2)CC1`, the Potency was “inactive”. With `COc1cccc(N2CCN(CC(=O)Nc3ccnn3C3CCCC3)CC2)c1` the Potency was “inactive”. For `O=[N+]([O-])c1cc2ccccc2nc1-c1ccccc1`, the Potency was “inactive”. In the case of `O=C(O)C(CCc1ccccn1)c1ccccc1` (stereo unspecified), the Potency is reported as “inactive”. With `O=C(c1ccccc1)N1N=C(c2ccccc2O)CC1c1ccc(Br)cc1` (stereo unspecified) the Potency was “inactive”. With `CCCNC(=S)NC1CC2CCCC(C1)N2CC(C)C` (stereo unspecified) the Potency was 20.6 µM (active). With `Cc1nc(Cl)cc(N/N=C/c2ccccc2)n1` the Potency was “inactive”. With `O=C(Cc1ccc(Cl)c(Cl)c1)Nc1ccc(SC(F)F)cc1` the Potency was “inactive”. With `O=C(Cc1ccc(Br)cc1)N1CCN(c2ccccn2)CC1` the Potency was “inactive”. `Cc1ccc(S(=O)(=O)N2[C@@H](c3cccc4ccccc34)C(C(=O)O)=C[C@H]2C(C)(C)C)cc1` showed a re-replication activation of -25.3% [at 9.22 µM]. For `O=S(=O)(NCC1CN(S(=O)(=O)c2ccc3c(c2)OCCO3)C1)c1c(F)cccc1F`, the Potency was “inactive”. For `CCCOc1ccc(C(=O)CCC(=O)OC(C)C(=O)Nc2ccc(NC(C)=O)cc2)cc1` (stereo unspecified), the Potency was “inactive”. For `O=C(NCCc1ccccc1)c1c[nH]c2ccc(F)cc2c1=O`, the Potency was “inactive”. With `Cc1ccc(N2CCN(C3=NC(=O)/C(=C\c4cccs4)S3)CC2)cc1` the Potency was “inactive”. For `O=C1/C(=C\c2ccc(O)cc2)CCC1CNc1ccc(Cl)cc1` (stereo unspecified), the Potency was 16.4 µM (active). With `Cc1ccc(Cn2c(C)c3cnn(CC(=O)NCCN4CCOCC4)c(=O)c3c2C)cc1` the Potency was “inactive”. For `CCCCCCCCCCOC(=O)Cn1c(COc2cccc(OC)c2)[n+](C)c2ccccc21`, the Potency was “inactive”. With `Cc1ccc(S(=O)(=O)N2CCN(C(=O)COC(=O)CNC(=O)c3ccc(C(C)(C)C)cc3)CC2)c(C)c1` the Potency was “inactive”. In the case of `CCCCCCCCNS(=O)(=O)CCNC1CCCCC1`, the Potency is reported as “inactive”. For `C[C@@H]1CN([C@@H](C)CO)C(=O)c2cc(NC(=O)C3CC3)ccc2O[C@H]1CN(C)C`, the Potency was “inactive”. In the case of `O=C(Nc1cccc(S(=O)(=O)N2CCCCC2)c1)c1cncc(Br)c1`, the Potency is reported as “inactive”. With `O=C(Nc1ccccn1)C1CCN(S(=O)(=O)c2ccccc2)CC1` the Potency was “inactive”. In the case of `COc1ccc(CCNC(=O)COC(=O)c2ncc(Cl)c(Cl)c2Cl)cc1OC`, the Potency is reported as “inactive”. In the case of `CC(=O)N(O)CCCCCNC(=O)CCC(=O)N(O)CCCCCNC(=O)CCC(=O)N(O)CCCCCNC(=O)CCC(=O)O`, the Potency is reported as “inactive”. For `CSc1ncccc1C(=O)Nc1cccc(S(=O)(=O)N2CCOCC2)c1`, the Potency was “inactive”. In the case of `Cc1cccc(NC(=O)c2ccc([N+](=O)[O-])o2)c1`, the Potency is reported as 3.66 µM (active). For `O=[N+]([O-])c1ccc(N2CCOCC2)cc1`, the Potency was “inactive”. With `COc1cc(/C=C2\CCCc3c2nc2ccccc2c3C(=O)O)cc(Cl)c1O` the Potency was “inactive”.
